Some test systems named below: NCI-H23 lung; NCI-H226 lung; NCI-H322M lung; HOP-62 NSCLC; NCI-H460 lung; HOP-92 NSCLC; NCI-H522 lung; 786-0 renal; COLO 205 colon; A549/ATCC NSCLC.
Test in all cases: NCI-60 one-dose screen, 48 h (100 = growth as untreated, 0 = no growth, -100 = all killed)
Conditions in all cases: 10 µM unless noted

This is part of a sample that, as a whole, favours compounds with a hit. Of some 83,000 tested, about 20% had one in any assay.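 96-well plates, one dose, 48 hours. Percent growth reported; active if below 10.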 Unmarked numbers belong to inactive results. The source made the active and inactive calls.

As for `Cc1ccc(-c2nc(N3CCCNCC3)c3oc(-c4ccccc4)nc3n2)cc1`, the growth is 9.93% (active) in the assay on NCI-H23 lung; 93.1% in the assay on NCI-H226 lung; -70.4% (active) in the assay with NCI-H322M lung; -55.3% (active) in the assay with HOP-62 NSCLC; -67.9% (active) with NCI-H460 lung; -27.1% (active) in the assay with HOP-92 NSCLC. The growth in the assay on NCI-H522 lung is -74.6% (active); in the assay with 786-0 renal it was -89.8% (active); in the assay on COLO 205 colon it was -80.9% (active).

For the compound `COCCn1cc(-c2nc(-c3cc4cccnc4[nH]3)cs2)c2cc(OC)ccc21`, the growth in the assay on NCI-H23 lung is 8.67% (active); with NCI-H226 lung, 28.8%; in the assay on NCI-H322M lung, 21.2%; in the assay on HOP-62 NSCLC it was 13.4%; in the assay with NCI-H460 lung, 7.21% (active); with HOP-92 NSCLC, 4.04% (active). Moreover, the growth was 41.6% in the assay on NCI-H522 lung, 28.5% with 786-0 renal and 49.4% in the assay on COLO 205 colon.

With `CCOC(=O)c1cc(C)n(-c2ccc(C(=O)O)cc2)c1C`, the growth was 89.4% in the assay on NCI-H23 lung; 98.6% in the assay on NCI-H226 lung; 114% in the assay with NCI-H322M lung; 88.1% in the assay with HOP-62 NSCLC; 44.1% in the assay on NCI-H460 lung; 100% with HOP-92 NSCLC. Also, the growth is 65.8% in the assay with NCI-H522 lung, 101% in the assay on 786-0 renal and 89.8% with COLO 205 colon.

Consider `C=CCSc1nnc(NC(=O)CCl)s1`, for which the growth in the assay on NCI-H23 lung was 93.6%; in the assay on NCI-H226 lung, 88.8%; with NCI-H322M lung, 101%; with HOP-62 NSCLC, 109%; in the assay on HOP-92 NSCLC it was 112%; in the assay with NCI-H522 lung, 85.3%. Also, the growth is 95.2% in the assay with A549/ATCC NSCLC, 101% in the assay with 786-0 renal and 122% with COLO 205 colon.

`CCN(CC)S(=O)(=O)c1ccc(S(=O)(=O)N2CCC[C@@H](C(=O)N3CCN(c4nc(C(C)C)no4)CC3)C2)cc1`: the growth in the assay on NCI-H23 lung was 50%; with NCI-H226 lung, 82.1%; with NCI-H322M lung, 88.7%; with HOP-62 NSCLC, 66.8%; with HOP-92 NSCLC, 77.1%; in the assay with NCI-H522 lung, 60.2%. Also, the values for the growth in the assay with A549/ATCC NSCLC, in the assay with 786-0 renal and with COLO 205 colon were 67.1%, 89.6% and 102%, respectively.

For `Nc1nc2ccc(-c3nc4ccc5[nH]ncc5c4c4c3CCCC4)cc2s1`, the growth in the assay on NCI-H23 lung is 100%; with NCI-H226 lung it was 112%; with NCI-H322M lung it was 101%; in the assay with HOP-62 NSCLC, 101%; in the assay on HOP-92 NSCLC, 106%; in the assay on NCI-H522 lung, 86.8%. Also, the growth in the assay on A549/ATCC NSCLC is 91.8%; in the assay on 786-0 renal, 108%; with COLO 205 colon it was 106%.

For `NC(=O)c1ccc(-c2c3ccccc3cc3c2ccc2ccccc23)cc1`, the growth with NCI-H23 lung is 70.7%; with NCI-H226 lung it was 65.6%; in the assay on NCI-H322M lung it was 80.1%; in the assay on HOP-62 NSCLC, 65.7%; in the assay on HOP-92 NSCLC it was 76.4%; in the assay with NCI-H522 lung it was -20.6% (active). Moreover, the growth with A549/ATCC NSCLC was 63.1%; in the assay with 786-0 renal, 52.4%; with COLO 205 colon, 52.5%.

Take `CC1CCN(CCOc2ccc(CNc3ccc4nc(CCC5CCCCC5)[nH]c4c3)cc2)CC1`: the growth is 71.7% in the assay on NCI-H23 lung; 30.9% in the assay on NCI-H226 lung; 58.5% in the assay on NCI-H322M lung; 61.5% with HOP-62 NSCLC; 16% in the assay on HOP-92 NSCLC; 44.8% in the assay with NCI-H522 lung. Further, the growth is 55.3% in the assay with A549/ATCC NSCLC, -55.6% (active) with 786-0 renal and -84.7% (active) with COLO 205 colon.

Take `CC/C(=C(/c1ccc(Cl)cc1)c1ccc(OCCN(C)C)cc1)c1ccc(Cl)cc1`: the growth was 73.5% in the assay on NCI-H23 lung; 87.5% in the assay with NCI-H226 lung; 83.6% in the assay on NCI-H322M lung; 78.5% in the assay with HOP-62 NSCLC; 37.3% in the assay on NCI-H460 lung; 83.7% in the assay with HOP-92 NSCLC. The growth in the assay with NCI-H522 lung was 70.3%; in the assay on 786-0 renal, 66.3%; in the assay with COLO 205 colon it was -16.1% (active).

As to `COc1ccc(Nc2nnc(-c3ccc(OC)c(OC)c3)o2)cc1`, the growth in the assay on NCI-H23 lung was 74.1%; with NCI-H226 lung it was 85.3%; with NCI-H322M lung, 87.4%; in the assay with HOP-62 NSCLC, 84.9%; in the assay with HOP-92 NSCLC it was 66.4%; in the assay with NCI-H522 lung, 62.8%. Also, the growth in the assay on A549/ATCC NSCLC is 83.9%; with 786-0 renal it was 91.9%; in the assay on COLO 205 colon, 99.5%.

Regarding `O=S(=O)(Nc1cc(F)cc(Cl)c1)c1ccc(-c2cnc(C3CC3)o2)cc1`, the growth in the assay on NCI-H23 lung was 44%; in the assay on NCI-H226 lung, 43%; with NCI-H322M lung it was 44.5%; with HOP-62 NSCLC, 40.5%; in the assay on NCI-H460 lung, 20.7%; in the assay on HOP-92 NSCLC, 26.7%. Besides, the growth in the assay on NCI-H522 lung is 1.55% (active); in the assay on 786-0 renal, 30.7%; with COLO 205 colon, 24.3%.

As for `COC(=O)Nc1nc2ccc(S(=O)c3ccccc3)cc2[nH]1` (stereo not given), the growth in the assay on NCI-H23 lung is 64.4%; in the assay with NCI-H226 lung, 92.9%; in the assay on NCI-H322M lung, 88%; in the assay with HOP-62 NSCLC it was 99.4%; in the assay with NCI-H460 lung it was 60.3%; with HOP-92 NSCLC, 75.5%. Further, the values for the growth in the assay with NCI-H522 lung, with 786-0 renal and in the assay on COLO 205 colon were 65.8%, 80.4% and 67.5%, respectively.

For the compound `Cc1ccc(Nc2cc(N)nc(N)n2)cc1Cl`, the growth is 87.6% in the assay with NCI-H23 lung; 93.3% with NCI-H226 lung; 99.8% in the assay on NCI-H322M lung; 87.3% in the assay on HOP-62 NSCLC; 83.9% in the assay with HOP-92 NSCLC; 87% in the assay on NCI-H522 lung. In addition, the results for the growth in the assay with A549/ATCC NSCLC, with 786-0 renal and with COLO 205 colon were 83.1%, 87.9% and 107%, respectively.

Consider `O=C(NNC(=O)c1ccc(NC(=O)c2ccccn2)cc1)Nc1ccc([N+](=O)[O-])cc1`, for which the growth in the assay on NCI-H23 lung was 106%; in the assay on NCI-H226 lung it was 94.2%; in the assay on NCI-H322M lung, 95.7%; in the assay on HOP-62 NSCLC it was 96.1%; in the assay with NCI-H460 lung, 107%; in the assay on HOP-92 NSCLC it was 96.7%. Moreover, the growth with NCI-H522 lung was 100%; with 786-0 renal, 96.5%; in the assay on COLO 205 colon, 114%.

As to `C1CCC([PH+](C2CCCCC2)C2CCCCC2[PH+](C2CCCCC2)C2CCCCC2)CC1.[Au].[CH-]1CCCCC1C1CCCC[N-]1` (stereo not given), the growth in the assay on NCI-H23 lung was -31% (active); in the assay on NCI-H226 lung, -35.1% (active); with NCI-H322M lung it was -52% (active); in the assay on HOP-62 NSCLC, -39.9% (active); in the assay on HOP-92 NSCLC it was -38.5% (active); in the assay with NCI-H522 lung, -51% (active). Also, the growth is -56.8% (active) in the assay on A549/ATCC NSCLC, -64.6% (active) with 786-0 renal and -62% (active) in the assay with COLO 205 colon.

The record behind these values is PubChem BioAssay (NCI).
